Assay results published in PubChem BioAssay.
Calls of active or inactive are those of the source.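 How the source made its calls, unless noted: active means fluorescence slope higher than the sample average by over 3 SD (cut at about -0.22 in these data, passing the limit was not always enough); inactive means the rest.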

System: not listed separately
Experiment: inhibitors of E-selectin induction by TNFa, primary screen, imaging, HUVEC, immunofluorescence, MLSMR starter and 10KST1 sets (AID 487;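 active means visually confirmed hit in the image check and inhibition above 20%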;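 on inhibition: signal is fraction of cell area covered by stained E-selectin grains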;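 on nuclei count: 100% = median nuclei count of all wells on the same plate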)
Conditions: HUVEC TNFalpha-induced E-selectin immunofluorescence imaging, at 2 µM; inhibition: stronger effect = higher value; nuclei count: measured here: cell number, toxicity
With CCc1nc(NCCCN2CCOCC2)c2oc3ccccc3c2n1 the inhibition was -55.2% (inactive) and the nuclei count was 103%. In the case of CCOC(=O)N1CCN(C(=O)CSc2cc(C)nc3c(-c4ccccc4OC)c(C)nn23)CC1, the inhibition is reported as 14.7% (inactive) and the nuclei count is reported as 110%. In the case of O=C1c2ccccc2C(=O)N1CNc1ccccc1, the inhibition is reported as -144% (inactive) and the nuclei count is reported as 118%. For CC(C)(C)OC(=O)N1CC=C2C(C#N)=C(N)C(C#N)(C#N)C(c3cccs3)C2C1 (stereo not given), the inhibition was -132% (inactive) and the nuclei count was 106%. With CCOC(=O)Nc1cc(OC)c(OC)cc1Cc1nccc2cc(OC)c(OC)cc12 the inhibition was -20.1% (inactive) and the nuclei count was 173%. With Cc1cc(=O)n2nc(-c3ccccc3)sc2n1 the nuclei count was 108% and the inhibition was -70.5% (inactive). In the case of COc1cccc(C2CC(=O)Nc3c2c(=O)n(C)c(=O)n3C)c1OC (stereo not given), the inhibition is reported as -17.6% (inactive) and the nuclei count is reported as 112%. In the case of CCOC(=O)N1CCN(c2c(N3CCc4ccccc4C3)c(=O)c2=O)CC1, the nuclei count is reported as 122% and the inhibition is reported as -46.4% (inactive). With COC(=O)Cc1c(C)c2ccc(OCC(=O)N3CCOCC3)cc2oc1=O the nuclei count was 74.6% and the inhibition was -28.7% (inactive). In the case of Cc1cccc(OCC(=O)N(Cc2cccs2)C2CCS(=O)(=O)C2)c1C (stereo not given), the nuclei count is reported as 112% and the inhibition is reported as -142% (inactive). With CN(C)S(=O)(=O)c1ccc(/C(O)=C2/C(=O)C(=O)N(CCN3CCCCC3)C2c2cccnc2)cc1 (stereo not given) the inhibition was -68.5% (inactive) and the nuclei count was 113%. With CCOC(=O)c1sc2nc(NC(=O)C3CCCCC3)sc2c1C the inhibition was 19.5% (inactive) and the nuclei count was 96%. For O=P1(O)C=C(c2ccccc2)NC(c2ccccc2)=C1, the inhibition was -48% (inactive) and the nuclei count was 117%. With CC1(C)NC(=O)N(CCOc2cccc(Cl)c2Cl)C1=O the nuclei count was 92.1% and the inhibition was -35.1% (inactive). With Cn1c(=O)c2c(nc(CN3CCCCC3)n2CCc2ccccc2)n(C)c1=O the inhibition was -3.5% (inactive) and the nuclei count was 158%. In the case of CS(=O)(=O)N1CCN(c2ccccc2NC(=O)c2ccc(-c3ccc(Cl)cc3Cl)o2)CC1, the nuclei count is reported as 54.7% and the inhibition is reported as 24.8% (inactive). In the case of CCOc1cc2[nH]c(=O)n(CCCCC(=O)NCc3ccco3)c(=O)c2cc1OCC, the nuclei count is reported as 110% and the inhibition is reported as -41.6% (inactive). For O=C(NCc1ccco1)C1(S(=O)(=O)c2ccc(Cl)cc2)CC1, the nuclei count was 115% and the inhibition was -100% (inactive). For O=C(Nn1c(C2CC2)nc2ccccc2c1=O)c1ccco1, the nuclei count was 116% and the inhibition was -38.3% (inactive). With COCCCN1C(=O)C(=O)/C(=C(/O)c2ccc(OCC(C)C)cc2C)C1c1cccnc1 (stereo not given) the inhibition was -28.7% (inactive) and the nuclei count was 110%. For CCn1c2ccccc2c2cc(Nc3cc(C)nc4ncnn34)ccc21, the nuclei count was 65.1% and the inhibition was -104% (inactive). In the case of COc1cc(NC(=O)C2CCCN2S(=O)(=O)c2cccc3cccnc23)cc(OC)c1OC (stereo not given), the nuclei count is reported as 110% and the inhibition is reported as -75.5% (inactive). For CCOc1ccc(Cn2nnc(C(=O)NCc3ccc(OC)cc3)c2N)cc1, the nuclei count was 100% and the inhibition was -22.4% (inactive). For CCOC(=O)c1[nH]c(C)c(C(=O)NCc2ccccn2)c1C, the inhibition was -173% (inactive) and the nuclei count was 114%. In the case of COc1ccc2cc(C#N)c(SCC(=O)N3CCCC3)nc2c1, the nuclei count is reported as 150% and the inhibition is reported as -68.2% (inactive). For Cc1ccccc1Nc1cc2ccccc2c(=O)[nH]1, the inhibition was -35% (inactive) and the nuclei count was 98.8%. With O=C(CNc1ccc(Oc2ccccc2)cc1)N1CCOCC1 the nuclei count was 97.4% and the inhibition was -25.6% (inactive). In the case of CCCOC(=O)C1C2C=CC3(CN(c4cccc(Cl)c4)C(=O)C13)O2 (stereo not given), the inhibition is reported as -55.3% (inactive) and the nuclei count is reported as 116%. With COc1cc(NC(=O)c2cc(CC(C)C)on2)c(OC)cc1Cl the inhibition was -15.3% (inactive) and the nuclei count was 106%. In the case of O=S(=O)(Nc1ccccn1)c1ccc(Oc2ccccc2)cc1, the nuclei count is reported as 93.8% and the inhibition is reported as -2.9% (inactive). With O=C(c1cc2ccccc2oc1=O)N1CCN(c2ccc(N3CCOCC3)nn2)CC1 the inhibition was -13.6% (inactive) and the nuclei count was 110%. For Cc1ccc(-c2nc(CS(=O)CC(=O)NCCN(CC(C)C)CC(C)C)c(C)o2)cc1 (stereo not given), the nuclei count was 112% and the inhibition was -18% (inactive). In the case of O=c1ccc(S(=O)(=O)N2CCC(Cc3ccccc3)CC2)c[nH]1, the inhibition is reported as -15.8% (inactive) and the nuclei count is reported as 111%. In the case of O=C(NCCC1=CCCCC1)C1CC(=O)N(C2CCCCCC2)C1 (stereo not given), the nuclei count is reported as 126% and the inhibition is reported as -41.7% (inactive). With Cc1nn(C(=O)c2ccoc2C)c(N)c1-c1ccccc1 the inhibition was -25.3% (inactive) and the nuclei count was 116%. For Cc1nnc(N2C(=O)c3oc4ccccc4c(=O)c3C2c2ccco2)s1 (stereo not given), the inhibition was -28.9% (inactive) and the nuclei count was 124%. In the case of O=c1[nH]c2sc3c(c2c2nncn12)CCCC3, the inhibition is reported as -112% (inactive) and the nuclei count is reported as 111%. In the case of C=COC(=O)CSc1snc(SCC(=O)OC)c1C#N, the nuclei count is reported as 88.9% and the inhibition is reported as -31.9% (inactive). With COc1ccc(-n2c(=O)c3c4c(sc3n3c(C)nnc23)CCCC4)cc1 the nuclei count was 116% and the inhibition was -7.4% (inactive). In the case of CCOC(=O)N1CCC(NC(=O)Cn2ncc3c4ccccc4n(C)c3c2=O)CC1, the inhibition is reported as -47.7% (inactive) and the nuclei count is reported as 105%.

Molecular target: Voltage-gated potassium channel subunit beta-2 (Rattus norvegicus) (UniProt P62483)
Sequence (P62483 whole entry, looked up): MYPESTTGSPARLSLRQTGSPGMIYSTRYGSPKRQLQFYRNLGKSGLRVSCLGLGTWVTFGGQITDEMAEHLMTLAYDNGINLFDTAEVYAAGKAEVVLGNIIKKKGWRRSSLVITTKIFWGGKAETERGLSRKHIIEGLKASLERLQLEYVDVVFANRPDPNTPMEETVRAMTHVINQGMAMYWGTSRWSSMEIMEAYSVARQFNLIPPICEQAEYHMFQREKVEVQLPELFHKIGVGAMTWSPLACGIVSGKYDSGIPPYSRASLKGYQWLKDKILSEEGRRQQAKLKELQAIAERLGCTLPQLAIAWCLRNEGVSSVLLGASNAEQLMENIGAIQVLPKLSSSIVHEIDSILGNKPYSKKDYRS
Experiment: KvBeta enzyme negative modulators, primary screen, biochemical, NADPH fluorescence (AID 622);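 further: slope of raw intensity against log time taken from 70 to 1610 s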
Conditions: recombinant KvBeta, 4-cyanobenzaldehyde reduction, at 10 µM, stronger effect = higher value
For CCc1nc(NCCCN2CCOCC2)c2oc3ccccc3c2n1, the fluorescence slope was -0.465 (inactive). With CCOC(=O)N1CCN(C(=O)CSc2cc(C)nc3c(-c4ccccc4OC)c(C)nn23)CC1 the fluorescence slope was -0.54 (inactive). In the case of O=C1c2ccccc2C(=O)N1CNc1ccccc1, the fluorescence slope is reported as -0.603 (inactive). With CC(C)(C)OC(=O)N1CC=C2C(C#N)=C(N)C(C#N)(C#N)C(c3cccs3)C2C1 (stereo not given) the fluorescence slope was -0.476 (inactive). With CCOC(=O)Nc1cc(OC)c(OC)cc1Cc1nccc2cc(OC)c(OC)cc12 the fluorescence slope was -0.532 (inactive). In the case of Cc1cc(=O)n2nc(-c3ccccc3)sc2n1, the fluorescence slope is reported as -0.421 (inactive). With COc1cccc(C2CC(=O)Nc3c2c(=O)n(C)c(=O)n3C)c1OC (stereo not given) the fluorescence slope was -0.536 (inactive). In the case of CCOC(=O)N1CCN(c2c(N3CCc4ccccc4C3)c(=O)c2=O)CC1, the fluorescence slope is reported as -0.538 (inactive). With COC(=O)Cc1c(C)c2ccc(OCC(=O)N3CCOCC3)cc2oc1=O the fluorescence slope was -0.363 (inactive). For Cc1cccc(OCC(=O)N(Cc2cccs2)C2CCS(=O)(=O)C2)c1C (stereo not given), the fluorescence slope was -0.639 (inactive). With CN(C)S(=O)(=O)c1ccc(/C(O)=C2/C(=O)C(=O)N(CCN3CCCCC3)C2c2cccnc2)cc1 (stereo not given) the fluorescence slope was -0.396 (inactive). In the case of CCOC(=O)c1sc2nc(NC(=O)C3CCCCC3)sc2c1C, the fluorescence slope is reported as -0.533 (inactive). For O=P1(O)C=C(c2ccccc2)NC(c2ccccc2)=C1, the fluorescence slope was -0.35 (inactive). For CC1(C)NC(=O)N(CCOc2cccc(Cl)c2Cl)C1=O, the fluorescence slope was -0.338 (inactive). With Cn1c(=O)c2c(nc(CN3CCCCC3)n2CCc2ccccc2)n(C)c1=O the fluorescence slope was -0.572 (inactive). With CS(=O)(=O)N1CCN(c2ccccc2NC(=O)c2ccc(-c3ccc(Cl)cc3Cl)o2)CC1 the fluorescence slope was -0.357 (inactive). For CCOc1cc2[nH]c(=O)n(CCCCC(=O)NCc3ccco3)c(=O)c2cc1OCC, the fluorescence slope was -0.508 (inactive). For O=C(NCc1ccco1)C1(S(=O)(=O)c2ccc(Cl)cc2)CC1, the fluorescence slope was -0.639 (inactive). For O=C(Nn1c(C2CC2)nc2ccccc2c1=O)c1ccco1, the fluorescence slope was -0.48 (inactive). With COCCCN1C(=O)C(=O)/C(=C(/O)c2ccc(OCC(C)C)cc2C)C1c1cccnc1 (stereo not given) the fluorescence slope was -0.463 (inactive). With CCn1c2ccccc2c2cc(Nc3cc(C)nc4ncnn34)ccc21 the fluorescence slope was -0.527 (inactive). For COc1cc(NC(=O)C2CCCN2S(=O)(=O)c2cccc3cccnc23)cc(OC)c1OC (stereo not given), the fluorescence slope was -0.598 (inactive). In the case of CCOc1ccc(Cn2nnc(C(=O)NCc3ccc(OC)cc3)c2N)cc1, the fluorescence slope is reported as -0.536 (inactive). In the case of CCOC(=O)c1[nH]c(C)c(C(=O)NCc2ccccn2)c1C, the fluorescence slope is reported as -0.51 (inactive). With COc1ccc2cc(C#N)c(SCC(=O)N3CCCC3)nc2c1 the fluorescence slope was -0.57 (inactive). In the case of Cc1ccccc1Nc1cc2ccccc2c(=O)[nH]1, the fluorescence slope is reported as -0.17 (inactive). In the case of O=C(CNc1ccc(Oc2ccccc2)cc1)N1CCOCC1, the fluorescence slope is reported as -0.541 (inactive). In the case of CCCOC(=O)C1C2C=CC3(CN(c4cccc(Cl)c4)C(=O)C13)O2 (stereo not given), the fluorescence slope is reported as -0.491 (inactive). For COc1cc(NC(=O)c2cc(CC(C)C)on2)c(OC)cc1Cl, the fluorescence slope was -0.575 (inactive). With O=S(=O)(Nc1ccccn1)c1ccc(Oc2ccccc2)cc1 the fluorescence slope was -0.598 (inactive). For O=C(c1cc2ccccc2oc1=O)N1CCN(c2ccc(N3CCOCC3)nn2)CC1, the fluorescence slope was -0.603 (inactive). In the case of Cc1ccc(-c2nc(CS(=O)CC(=O)NCCN(CC(C)C)CC(C)C)c(C)o2)cc1 (stereo not given), the fluorescence slope is reported as -0.538 (inactive). For O=c1ccc(S(=O)(=O)N2CCC(Cc3ccccc3)CC2)c[nH]1, the fluorescence slope was -0.369 (inactive). In the case of O=C(NCCC1=CCCCC1)C1CC(=O)N(C2CCCCCC2)C1 (stereo not given), the fluorescence slope is reported as -0.367 (inactive). In the case of Cc1nn(C(=O)c2ccoc2C)c(N)c1-c1ccccc1, the fluorescence slope is reported as -0.534 (inactive). With Cc1nnc(N2C(=O)c3oc4ccccc4c(=O)c3C2c2ccco2)s1 (stereo not given) the fluorescence slope was -0.579 (inactive). In the case of O=c1[nH]c2sc3c(c2c2nncn12)CCCC3, the fluorescence slope is reported as -0.499 (inactive). With C=COC(=O)CSc1snc(SCC(=O)OC)c1C#N the fluorescence slope was -0.581 (inactive). For COc1ccc(-n2c(=O)c3c4c(sc3n3c(C)nnc23)CCCC4)cc1, the fluorescence slope was -0.35 (inactive). In the case of CCOC(=O)N1CCC(NC(=O)Cn2ncc3c4ccccc4n(C)c3c2=O)CC1, the fluorescence slope is reported as -0.28 (inactive).
